The record followed here is ChEMBL document CHEMBL1157539, “Thousands of chemical starting points for antimalarial lead identification” (Nature, 2010).

What all share (assay type): functional
In assay [1] the test system is Plasmodium falciparum. The assay can be described thus: GSK_TCMDC: Inhibition of Plasmodium falciparum 3D7 in whole red blood cells, using parasite LDH activity as an index of growth. Test compounds present at 2uM.
Assay [2] concerns Plasmodium falciparum. As to the kind of experiment: GSK_TCMDC: Inhibition of Plasmodium falciparum Dd2 in whole red blood cells, using parasite LDH activity as an index of growth. Test compounds present at 2uM.
The test system of assay [3] is HepG2. The assay can be described thus: GSK_TCMDC: Percent inhibition of human HepG2 cell line. Test compounds present at 10uM.

By Inhibition is commonly meant the share of the control response that was lost under treatment. Read a low Inhibition as a response near the control.

Consider `O=C(NCc1ccccc1)c1nn(CCCN2CCC3(CC2)C(=O)NCN3c2ccccc2)cc1-c1ccc(Cl)c(Cl)c1`, for which the Inhibition was determined as 88% in assay [1], 21% in assay [2] and 6% in assay [3].

For the compound `COc1cccc(CN2CCC(CCOC(c3ccccc3)c3ccc(Cl)cc3)CC2)c1O` (stereo not drawn), the results for the Inhibition in assay [1], in assay [2] and in assay [3] were 99%, 100% and 22%, respectively.

For `CN(CC(=O)N1CCN(S(=O)(=O)c2cccc(Cl)c2)CC1CN1CCCC1)c1ccc(Cl)c(Cl)c1` (stereo not drawn), the values for the Inhibition in assay [1], in assay [2] and in assay [3] were 89%, 32% and 32%, respectively.

As to `COC(C(=O)OCCC1CCCN1C)(c1ccccc1)C1CCCCC1` (stereo not drawn), the Inhibition turned out to be 100% in assay [1], 5% in assay [2] and 3% in assay [3].

With `Br.COC(=O)c1ccc(CC(C)NCC(O)c2cccc(OC(F)(F)F)c2)cc1` (stereo not drawn), the Inhibition stood at 98% in assay [1], 67% in assay [2] and 2% in assay [3].

Take `CC(Cc1ccc(NC(=O)CCCc2ccccc2)cc1)NCCc1cccc(Cl)c1.Cl` (stereo not drawn): the values for the Inhibition in assay [1], in assay [2] and in assay [3] were 94%, 3% and 12%, respectively.

For the compound `CCC1CN2CCc3cc(OC)c(OC)cc3C2CC1CC1NCCc2c1[nH]c1ccc(O)cc21` (stereo not drawn), the figures for the Inhibition in assay [1], in assay [2] and in assay [3] were 99%, 100% and 45%, respectively.

For the compound `CN(c1cc(NC(=O)c2cccs2)ccn1)C1CCN(Cc2cccc(F)c2)CC1.O=C(O)C(F)(F)F`, the Inhibition in assay [1] is reported as 94%; in assay [2] it was 95%; in assay [3] it was 0%.

For `Cc1cccc(N2CCN(Cc3cc(Cl)ccc3O)CC2)c1C.O=C(O)C(=O)O`, the Inhibition in assay [1] is 96%; in assay [2], 96%; in assay [3], 0%.

On to `O=C(/C=C/c1ccc(Cl)c(Cl)c1)N1CCC2CC(N3CCC(c4c[nH]c5ccccc45)CC3)CCC2C1` (stereo not drawn), for which the Inhibition is listed as 100% in assay [1], 99% in assay [2] and 31% in assay [3].

With `O=C(NC1CCC(CN2CCC(c3c[nH]c4ccccc34)CC2)CC1)C1(O)c2ccccc2-c2ccccc21` (stereo not drawn), the Inhibition in assay [1] is 85%; in assay [2], 46%; in assay [3] it was 22%.
